# FLuc counter – counter-screen for miR-21 project: firefly luciferase inhibitors or activators; P08659; purified FLuc, Km substrates, luminescence inhibition; Potency, µM (titrated, usually from 57.5 µM), usual class: inhibitors; actives 6.9% (n = 360,000); AID 588342; note: nearly all actives have a fitted effect of over 55% in size
# Target sequence (P08659 whole entry, looked up): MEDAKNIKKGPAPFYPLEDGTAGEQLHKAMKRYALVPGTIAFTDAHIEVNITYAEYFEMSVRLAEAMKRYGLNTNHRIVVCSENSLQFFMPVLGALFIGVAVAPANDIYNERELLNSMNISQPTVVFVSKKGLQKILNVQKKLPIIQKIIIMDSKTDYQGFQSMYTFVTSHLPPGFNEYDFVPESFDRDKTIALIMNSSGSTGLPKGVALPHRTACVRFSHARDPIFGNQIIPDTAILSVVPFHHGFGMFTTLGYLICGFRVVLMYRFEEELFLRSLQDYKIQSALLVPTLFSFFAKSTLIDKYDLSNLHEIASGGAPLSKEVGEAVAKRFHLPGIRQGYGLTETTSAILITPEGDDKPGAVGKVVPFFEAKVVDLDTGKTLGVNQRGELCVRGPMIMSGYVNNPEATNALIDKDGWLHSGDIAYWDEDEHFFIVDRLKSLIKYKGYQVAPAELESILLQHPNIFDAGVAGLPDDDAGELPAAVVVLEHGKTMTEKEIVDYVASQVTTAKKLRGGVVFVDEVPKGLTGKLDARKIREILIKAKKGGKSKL
#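 Purified P. pyralis luciferase (10nM final) with 10uM D-luciferin and 10uM ATP (Km levels) in 50mM Tris acetate pH 7.5, 10mM Mg acetate, 0.01% Tween-20, 0.05% BSA; qHTS 6-point titration, ~60 µM downward; luminescence read.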
# KinaseGlo FLuc – blocks Kinase-Glo luciferase, a counter-screen artifact | actives 0.28% (n = 200,000) | AID 1379 | Potency, µM (titrated, usually from 38.3 µM), usual class: inhibitors | Kinase-Glo luciferase, ATP luminescence, 8 min; note: nearly all actives have a fitted effect of over 60% in size
#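 Recombinant Kinase-Glo luciferase, 10 uM ATP (linear range), luciferin; imidazole pH 7.2 / KCl / MgCl2 / Tween / BSA buffer; 8 min RT; luminescence.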
# NPC1 promoter act – activators of NPC1 promoter. Huh7 NPC1 promoter luciferase reporter, 24 h. Potency, µM (top dose mostly 9.22 µM), most hits filed as activators. actives 2.4% (n = 320,000); note: nearly all actives have a fitted effect of over 60% in size
#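 NPC1 promoter–luciferase Huh7 cells; 24 h compound; luminescence.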
# ELG1 genotoxic – induces genotoxicity in HEK293T cells with luciferase-tagged ELG1; HEK293T ELG1-luciferase reporter, luminescence, 16 h; Potency, µM (titrated, usually from 46 µM), most hits filed as activators; actives 1.3% (n = 330,000); AID 504466; note: nearly all actives have a fitted effect of over 60% in size
#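 Cells (2,000/well) expressing the ELG1-luciferase fusion are dosed by pin tool and kept 16 hr at 37 °C, 5% CO2. Signal comes from ONE-Glo luciferase reagent after 30 min at room temperature.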
# SMN2 splice up – SMN2 splice variant enhancement | Potency, µM (highest dose often 46.1 µM), actives largely listed as activators | actives 2.8% (n = 210,000) | HEK293 SMN2-luciferase splicing reporter, luminescence, 30-36 h | AID 1458; note: nearly all actives have a fitted effect of over 55% in size
#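 qHTS luciferase splicing reporter: luminescence rises when SMN2 exon 7 is included in transfected HEK293 cells. Compound exposure lasted 30-36 h at 37C, with 4.5 mM final sodium butyrate as control, followed by a ONE-Glo read.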
# Rab9 promoter act – activators of Rab9 promoter. actives 2.8% (n = 320,000). Potency, µM (top dose mostly 9.22 µM), most hits filed as activators. Huh7 Rab9 promoter-luciferase reporter, luminescence, 24 h. AID 485297; note: nearly all actives have a fitted effect of over 60% in size
#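 Cells were plated at 1500 per well in reduced-serum medium with 10% FBS and left 2 h. Compound in DMSO was then added for 24 h at 37 °C. Reporter signal was read by luminescence after 10 min with luciferase detection reagent.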
# A number is an active result; – = inactive; ? = inconclusive; · = not tested or not shown; [ ] = another dose, or the depositor's remark. A selection: hits, their analogues and other compounds. The true share with any hit is near 7.5%. Calls come from the whole dose curve; as a rule, active = well fitted curve in the direction sought with a large enough effect; inconclusive = small, poorly fitted or top-dose-only effect, or another doubt; inactive = no such curve, though single readings can be large; an effect the other way counts as inactive or inconclusive.
SMILES,FLuc counter,KinaseGlo FLuc,NPC1 promoter act,ELG1 genotoxic,SMN2 splice up,Rab9 promoter act
Oc1ccc(N=Nc2ccc3c(c2)OCO3)c2ccccc12,7.6µM,·,?,5.2µM,·,3.2µM
O=C(Nc1ccncc1)Nc1ccncc1,–,–,–,–,–,–
COCCCN1C(=O)c2ccc(C(=O)Nc3cccc(OC)c3)cc2C1=O,11µM,?,–,?,–,–
COc1cc2[nH]c(-c3ccc(C)cc3)cc(=O)c2cc1OC,13.5µM,–,–,–,?,–
Cc1ccc(N2C(=O)c3ccccc3NC2c2ccccc2O)cc1 (stereo not drawn),?,·,2.5µM,?,·,0.89µM
COC(=O)C1(C(=O)OC)CC2=CCC3C(=O)N(c4ccccc4)C(=O)C3C2Cc2ccccc2[C@@H]1C[N+](=O)[O-] (stereo partly drawn),·,–,·,·,–,·
COc1ccc(N2C(=O)C(Cl)=C(Nc3ccccc3OC)C2=O)cc1,23.9µM,–,–,–,–,–
COc1ccccc1OCc1cc(C(=O)N2CCN(C)C(c3ccccc3)C2)no1 (stereo not drawn),9.5µM,·,4µM,?,·,2µM
O=C(Nc1cc2nn(-c3ccccc3)nc2cc1Cl)c1ccco1,?,–,4µM,9.2µM,11µM,3.5µM
CSc1cccc(NC(=O)N2CCc3ccc(NC(=O)c4ccccn4)cc3C2)c1,8.5µM,·,2.5µM,–,·,4µM
COc1ccccc1/C=C(\C#N)C(=O)c1cccn1C,11µM,·,–,–,·,–
Cc1c(C(=O)N(C)C)sc2c1c(=O)n(-c1ccc(Cl)c(Cl)c1)c(=O)n2CC(=O)Nc1ccc(Br)cc1F,–,·,·,·,·,·
C[C@@]12CC[C@@H]3c4ccc(O)cc4CC[C@H]3[C@H]1C[C@@H](O)[C@H]2O,·,–,·,·,–,·
Cc1cc(/C=C2/NC(=S)NC2=O)c(C)n1-c1cccnc1,5.4µM,–,–,–,?,?
Cc1cccc(-n2c(=S)[nH]c3sc4c(c3c2=O)CCc2ccccc2-4)c1,7.6µM,–,–,–,–,–
Cc1ccn2c(NC(=O)c3ccccc3)c(-c3ccccc3)nc2c1,–,·,–,–,·,–
O=C(CSc1ccccc1)Nc1ccccc1C(=O)O,21µM,–,·,·,–,·
COc1ccccc1-n1cc(-c2ccccc2)[nH]c1=S,–,·,–,–,·,–
COc1cccc(CNC(=O)CCn2nc(C)c3c(C)n(-c4ccccc4)nc3c2=O)c1,–,·,·,·,·,·
CCn1cc(S(=O)(=O)c2ccc(C)cc2C)c(=O)c2cc(F)c(N3CCCCC3)cc21,–,·,·,·,·,·
O=C(COc1cccnc1[N+](=O)[O-])c1c[nH]c2ccccc12,?,·,–,–,·,–
C[C@H](NC(=O)c1ccccc1)C(=O)Nc1nc(-c2ccccn2)cs1,–,–,–,–,–,–
CCOc1ccccc1CNC(=O)c1cnc2sc(N3CCC(C)CC3)nn2c1=O,–,·,·,·,·,·
Clc1ccc(SCc2cn3ccccc3n2)cc1,9.53µM,–,?,?,11.2µM,2.51µM
O=C(Nc1ccc2c(c1)CCC2)c1ccc(Br)o1,6.7µM,–,3.5µM,6.5µM,13µM,3.2µM
SMILES,FLuc counter,KinaseGlo FLuc,NPC1 promoter act,ELG1 genotoxic,SMN2 splice up,Rab9 promoter act
Cc1ccc2nc(-c3ccncc3)cc(C(=O)N3CCOCC3)c2c1,–,·,–,–,·,–
CCCOc1ccc(C(=O)Nc2cc3c(cc2N2CCOCC2)n(C)c(=O)n3C)cc1,–,·,·,·,–,·
CCOC(=O)c1ccc(NC(=O)C(C)Sc2nc(=O)cc(N)n2CCc2ccccc2)cc1 (stereo not drawn),–,·,·,·,–,·
CC(=O)Nc1nonc1-c1nnc(SCC(=O)Nc2ccc(C)cc2)n1-c1ccccc1,–,·,·,·,·,·
O=C(Nc1ccc(N2CCOCC2)cc1N1CCOCC1)c1cccs1,–,–,–,–,–,–
COc1ccc(C(=O)Nc2cccc(C(=O)NCc3ccccc3)c2)cc1,12µM,–,–,–,–,–
COc1ccc(/C=N\n2nnc3ccccc32)cc1,0.19µM,–,0.32µM,?,0.79µM,0.22µM
COCCCn1c(=S)[nH]c2sc3c(c2c1=O)CCCS3,10.7µM,–,–,–,–,–
